Among all 310,000 compounds or so, about 14,000 (4.5%) showed an effect of 50% or more. The effect is printed as a negative number. What follows is part of a selection rich in strong results, with near analogues and random picks from the rest.
Molecular target: human ether-à-go-go-related gene (hERG) potassium channel (human, UniProt Q12809)
Test: primary screen, population patch clamp on CHO cells stably expressing hERG; higher = less effect of the substance
Procedure: Briefly, Chinese hamster ovary (CHO) cells stably expressing the hERG channel were dislodged from tissue culture flasks and dispensed into PPC plates. […] During the recording, background leak currents were estimated by a 100 ms step to -80 mV from an initial holding potential of -70 mV and subtracted from the subsequent current measurement. The campaign was conducted in two phases using slight differences in recording protocol. In the first phase, the initial voltage pulse used a 100 ms step to -30 mV from a holding potential of -70 mV, a 2 s conditioning step to +25 mV, and a 2 s test step to -30 mV. During the second phase of the screen, the potential during the conditioning step was raised to +45 mV. In both phases of the campaign, a secondary voltage pulse was applied using the same parameters as the second phase initial pulse. The initial and secondary pulses were applied in the absence of compound, and upon application of 1 μM and 10 μM test concentrations. […]
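Also: peak tail current of the secondary pulse compared with the same well before compound.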

human ether-à-go-go-related gene (hERG) potassium channel, sequence (Q12809 whole entry, looked up): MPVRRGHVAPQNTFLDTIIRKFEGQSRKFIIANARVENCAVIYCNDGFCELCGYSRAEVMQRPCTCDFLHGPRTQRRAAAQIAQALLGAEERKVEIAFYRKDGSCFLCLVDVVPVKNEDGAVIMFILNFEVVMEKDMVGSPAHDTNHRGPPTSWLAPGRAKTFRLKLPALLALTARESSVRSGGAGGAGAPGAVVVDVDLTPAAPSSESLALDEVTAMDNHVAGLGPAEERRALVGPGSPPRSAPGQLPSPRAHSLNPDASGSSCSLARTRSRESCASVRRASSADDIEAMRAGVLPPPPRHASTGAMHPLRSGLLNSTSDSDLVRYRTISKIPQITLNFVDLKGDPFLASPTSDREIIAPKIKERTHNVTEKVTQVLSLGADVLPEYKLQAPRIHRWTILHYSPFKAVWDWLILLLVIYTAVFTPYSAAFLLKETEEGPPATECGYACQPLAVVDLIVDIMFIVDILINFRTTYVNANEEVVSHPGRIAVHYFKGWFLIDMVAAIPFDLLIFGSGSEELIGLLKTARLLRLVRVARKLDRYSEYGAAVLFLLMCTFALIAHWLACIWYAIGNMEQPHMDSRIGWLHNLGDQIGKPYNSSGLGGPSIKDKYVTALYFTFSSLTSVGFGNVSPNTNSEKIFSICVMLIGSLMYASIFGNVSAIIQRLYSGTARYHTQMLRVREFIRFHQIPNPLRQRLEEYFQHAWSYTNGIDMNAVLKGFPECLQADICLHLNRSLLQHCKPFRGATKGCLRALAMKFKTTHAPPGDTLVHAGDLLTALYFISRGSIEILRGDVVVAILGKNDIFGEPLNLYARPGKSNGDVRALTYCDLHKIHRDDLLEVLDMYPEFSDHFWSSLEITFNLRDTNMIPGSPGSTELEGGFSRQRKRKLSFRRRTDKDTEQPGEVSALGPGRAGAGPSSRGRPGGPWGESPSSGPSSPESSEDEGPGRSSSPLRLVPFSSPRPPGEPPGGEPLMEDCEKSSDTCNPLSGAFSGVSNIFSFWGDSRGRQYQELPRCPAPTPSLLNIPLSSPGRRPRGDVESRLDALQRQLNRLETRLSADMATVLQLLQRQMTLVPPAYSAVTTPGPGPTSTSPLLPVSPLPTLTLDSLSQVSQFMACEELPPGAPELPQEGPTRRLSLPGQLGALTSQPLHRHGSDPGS

SMILES | hERG current change (%, negative = inhibition) at 10uM
OC1(c2cccs2)CN(c2ccccc2)C2=[N+]1CCCC2.[Br-] (centres unmarked) | 4.63%
C=CCN(CC=C)C(=O)C[n+]1ccc(C(N)=O)cc1.[Cl-] | -0.0573%
CSc1ccc(C(=O)C2CCCN(C(=O)c3cc(C)n(C)n3)C2)cc1 (centres unmarked) | -7.88%
Cl.c1ccc2c(CN3CCCCCC3)c[nH]c2c1 | -18.1%
O=C(Cc1ccc(S(=O)(=O)N2CCOCC2)s1)N1CCN(S(=O)(=O)c2cccc(Cl)c2)CC1 | -5.33%
COc1ccc(C(=O)c2coc3ccc(O)c(CN4CCOCC4)c23)cc1 | -51.2%
O=C(CCCCn1c(=O)c2ccccc2n(Cc2ccc(F)cc2Cl)c1=O)NCc1ccco1 | -5.07%
Cc1ccc2nc(-c3ccc4c(c3)OCCO4)cc(C(=O)O)c2c1 | 4.86%
COc1ccc(CC(=O)O/N=C(\N)Cc2ccc([N+](=O)[O-])cc2)cc1 | -46.5%
Cc1c(C)c2ccc(OCC(=O)N3C[C@H]4C[C@@H](C3)c3cccc(=O)n3C4)c(C)c2oc1=O | 1.39%
CCOC(=O)c1oc2ccc(/C=N/O)c(Cl)c2c1C | 37.3%
O=C(O)C12C3CCCC1C32c1ccccc1 (centres unmarked) | 21.7%
CCCC(CCC(=O)Nc1cccc([N+](=O)[O-])c1)C(=O)O (centres unmarked) | -0.0899%
O=C(O)c1ccccc1C(=O)NC1CCN(c2nccc(C(F)(F)F)n2)CC1 | 9.16%
Cc1nc(C(=O)NC2CC2)sc1C1(C)CC(c2ccccc2)=NO1 (centres unmarked) | -8.63%
CC(Cc1ccc(Cl)cc1)N1CCC(n2nccc2NC(=O)C2CCCC2)CC1 (centres unmarked) | -76.3%
COc1cccc(C(=O)Nc2cc(=O)n(C)c(=O)n2C)c1OC | 13.1%
COc1ccc(S(=O)(=O)NCC2CCCO2)cc1NC(=O)c1ccccc1F (centres unmarked) | 19.1%
CCc1ccc(OCC(=O)O/N=C(\N)Cc2ccc([N+](=O)[O-])cc2)cc1 | -53.9%
CCC1CCCCN1S(=O)(=O)c1ccc2[nH]c(=O)ccc2c1 (centres unmarked) | -60.1%
CN1C=CC=C/C1=C1\SC(=S)N(C2CCCCC2)C1=O | -52.3%
CCOc1ccc(/C=C/C(=O)N(CC)CC(=O)NCc2cccs2)cc1OC | -28.3%

SMILES | hERG current change (%, negative = inhibition) at 10uM
O=S(=O)(c1ccccc1)c1nc(-c2ccco2)oc1NCCCN1CCOCC1 | -6.01%
COc1ccc(S(=O)(=O)N2CCCOC2CNC(=O)C(=O)NC2CCCC2)cc1 (centres unmarked) | 4.51%
O=C(CC1Nc2ccccc2NC1=O)c1ccccc1 (centres unmarked) | -2.01%
COC(=O)c1ccc(CSc2ccc3nnc(-c4cccc(F)c4)n3n2)o1 | -62%
O=C(N/N=C/c1cccc(Br)c1)C1CC(=O)N(c2ccccc2)C1 (centres unmarked) | 7.68%
CCOC(=O)CN1C(=O)N[C@@H](c2cccc(C(F)(F)F)c2)C(C(C)=O)=C1C | 11.8%
CNC(=O)c1c(NC(=O)CCS(=O)(=O)c2ccccc2)sc(C)c1C | 0.0126%
CCCCOc1ccc(C(=O)Nn2cnnc2)cc1 | -0.225%
NC(=S)N1CCCc2ccccc21 | -3.03%
CCOc1ccc(OCC(=O)Nc2ccc(S(N)(=O)=O)cc2)cc1 | -7.32%
O=C(NCCc1ccco1)c1nn(Cc2ccccc2)c(=O)c2ccccc12 | 10.3%
C=CCc1ccc(OCCCCOc2ccc(C(=O)O)cc2)c(OC)c1 | 14%
Cc1cc(C)n2nc(SCC(=O)Nc3ccccc3)nc2n1 | -4.16%
COc1cccc(NC(=O)CN(C)C(C)C(=O)Nc2ccc(S(=O)(=O)N3CCOCC3)cc2)c1 (centres unmarked) | -15.1%
COc1ccc(OC)c(N)c1.Cl | 20.5%
CCOC(=O)C1(CCOC)CCN(Cc2cc3ccccc3s2)CC1 | -22.5%
CNc1c([N+](=O)[O-])cnn1-c1ccccn1 | -15.5%
N/C(=N\OC(=O)/C=C/c1ccccc1)c1cccnc1 | -5.4%
CC(Sc1nc2ccccc2c(=O)n1Cc1ccco1)C(=O)c1ccccc1 (centres unmarked) | -53.9%
COc1cccc(N2CCN(C(=O)c3cc(C)oc3C)CC2)c1 | 6.8%
Cc1nc2cc(NC(=O)c3ccc(Br)s3)ccc2s1 | 20%
O=C(NCCc1ccccc1Cl)C1CCC(=O)N(CCCc2ccccc2)C1 (centres unmarked) | -34.1%

SMILES | hERG current change (%, negative = inhibition) at 10uM
Cc1cccn2c(=O)c(/C=C(\C#N)S(=O)(=O)c3ccccc3)c(N3CCCCC3)nc12 | 9.28%
CCCOc1ccccc1N/C(N)=N/c1nc(C)cc(C)n1 | -85.8%
COc1cccc(NC(=S)N(CCCN2CCCC2)Cc2ccco2)c1 | -46.3%
COc1ccc(-c2nn(-c3ccccc3)cc2C2CC(c3cccs3)=NN2C(=O)CCCC(=O)O)cc1 (centres unmarked) | 17.9%
COC(=O)c1sc(S(=O)(=O)NCc2ccccc2)c(C(=O)OC)c1C | -50.4%
O=C(Cn1nc(-c2ccccc2)ccc1=O)Nc1ccc(N2CCN(C(=O)c3cccs3)CC2)cc1 | -18.5%
Cc1cccc(Nc2nc(N)nc(CN3CCC(C(N)=O)CC3)n2)c1C | 17.5%
COCCCN(C(=O)CCOc1ccc(C)cc1)c1c(N)n(Cc2ccccc2)c(=O)[nH]c1=O | -20.2%
NC(=O)C1(N2CCCCC2)CCN(Cc2ccc(F)cc2)CC1 | -6.92%
Cc1ccc(OCC(=O)NCc2ccccn2)cc1 | 12.4%
CN(C)CCCN(C(=O)c1ccc(S(=O)(=O)N2CCc3ccccc32)cc1)c1nc2c(Cl)cccc2s1.Cl | -27.6%
CCCN1CCN(CCCNC(=O)Cn2nc(-c3ccc(Cl)cc3)ccc2=O)CC1 | -50.8%
COC(=O)C1=C(C)NC(C)=C(C(=O)OC)C1c1ccccn1 | 5.81%
CCC1Oc2ccc(C)cc2N(CC(=O)NCc2cccc(OC)c2)C1=O (centres unmarked) | -8.94%
CN=C1S/C(=C/c2cn(CC(=O)OC)c3ccccc23)C(=O)N1C | 11.1%
CCc1ccc(-c2nn(-c3ccccc3C)cc2C(=O)N2CCN(C3CCS(=O)(=O)C3)CC2)cc1 (centres unmarked) | -1.98%
Cc1n[nH]c(C)c1S(=O)(=O)N(C)Cc1ccco1 | 2.13%
Cc1sc2ccccc2[n+]1CC(=O)c1ccccc1.[Br-] | 18.7%
O=C(CN1C(=O)CSc2ncccc21)N1CCOCC1 | -6.66%
O=C(COc1ccccc1Cl)N1CCN(c2ccc([N+](=O)[O-])c(N3CCOCC3)c2)CC1 | -25.7%
COc1ccc(CNC(=O)CN2CCN(c3cccc(C)c3C)CC2)cc1 | -8.46%
Cc1cccc(N2CC(O)(c3cccs3)[N+]3=C2CCCC3)c1.[Br-] (centres unmarked) | -12.3%

SMILES | hERG current change (%, negative = inhibition) at 10uM
Cc1nc2c(-c3ccc(F)cc3)c(C)nn2c(C)c1CCC(=O)N1CCC(Cc2ccccc2)CC1 | -21.2%
N#CCCn1cc(C(=O)Nc2ccc(F)cc2)c(-c2ccccc2)n1 | -15.2%
O=C(CN1CCOCC1)N/N=C/c1ccc(-c2cccc(Cl)c2Cl)o1 | -73.4%
CC(=O)c1ccc(OCCCC(=O)N2CCN(S(=O)(=O)c3ccc(C)cc3C)CC2)cc1 | -40.8%
CC(C)C1CCN(C(=O)C2CCC(=O)N(CCc3ccc(Cl)cc3)C2)CC1 (centres unmarked) | -52.6%
CCCCCCN1C2=NCCN2c2ccccc21.Cl | -74%
Cc1ccc(S(=O)(=O)NC(C(=O)Oc2cc3oc(=O)cc(C)c3cc2Cl)C(C)C)cc1 (centres unmarked) | -34.3%
COC(=O)c1n[nH]n(-c2ccc(F)c(Cl)c2)c1=O | 9.84%
CN(C(=O)c1cccc(NC(=O)c2ccco2)c1)c1ccccc1 | 13.3%
O=C(Nc1cc(Cl)ccc1O)c1cc(-c2ccco2)on1 | 8.36%
Cc1cc(=O)n2nc(N3CCC(C(=O)NCc4ccccc4)CC3)sc2n1 | -3.68%
NS(=O)(=O)c1ccc(NC(=O)/C=C/c2ccccc2Cl)cc1 | 9.54%
COc1ccccc1NS(=O)(=O)c1ccc(O)c(NC(=S)NCC2CCCO2)c1 (centres unmarked) | 7%
CCOC(=O)N1CCN(c2ccnc3cc(Cl)ccc23)CC1 | -66%
COc1cc(CN2CCC(N3CCC(C(=O)N4CCCC4)CC3)CC2)cc2c1OCO2 | -17.6%
CC1CCC2(CC1)NC(=O)N(CC(=O)N1CCN(C(=O)c3cccs3)CC1)C2=O (centres unmarked) | -9.44%
COc1ccc(COC(=O)C2=C(C)NC(=O)NC2c2cccc(OC)c2OC)cc1 (centres unmarked) | 5.25%
O=C(CCN1CCN(C/C=C/c2ccccc2)CC1)Nc1ccccc1 | -74.9%
CN1C(C(=O)NCc2ccccc2)CC2Cn3c(nc4cc(Cl)c(Cl)cc43)C21 (centres unmarked) | -65.6%
COC(=O)c1sccc1NC(=O)Nc1ccc(OC)cc1OC | -20.3%

— paper PMC4336329 (PLoS ONE, 2015)
